GalR3 antagonist = GalR3 antagonists in HEK293 cells, primary screen, cell-based, fluorescence readout; HEK293 GalR3-CNG cAMP membrane potential fluorescence; galR3 body fused to GalR1 C-terminus; Galanin receptor type 3 (Homo sapiens), O60755; inhibition, % at 3 µM; 360,000 tested, 0.44% active;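 active means inhibition above the screen-wide average plus 3 SD, cut at about 13% in these data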;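 further: forskolin and galanin both at EC90 stimulate the cells; cAMP rise reported by CNG channel membrane potential dye signal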
SMARCA2 act = SMARCA2 (BRM) function activators, primary screen, cell-based, luminescence, high throughput. MG213 cells, MMTV-luciferase reporter, dexamethasone, overnight. activation, % at 9.1 µM. 370,000 tested, 1% active. AID 652017, 2013; in the data active means activation above about 7.8%
Gli-Sufu antag = Gli-Sufu pathway antagonists, primary screen, luciferase luminescence, Sufu-KO-LIGHT cells, uHTS; inhibition, % at 5 µM; Sufu-KO-LIGHT fibroblasts, Gli luciferase reporter luminescence; 340,000 tested, 0.74% active; AID 588413, 2011;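 active means inhibition above about 55%, limit read from the data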
H9c2 protect = cardioprotection against H2O2-induced cell death, primary screen, uHTS, H9c2 cells, ATPLite luminescence; H9c2 cardiomyocytes, H2O2 injury protection, 2 h; protection from H2O2 cell death, % at 20 µM; 360,000 tested, 0.63% active;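 active means compounds giving at least 50% protection of heart cells from peroxide-induced death in the single-dose screen, raw or plate-pattern-corrected value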
NR2F2 inh = NR2F2 transcriptional activity inhibitors, primary screen, cell-based, luciferase reporter, HEK293T, luminescence; HEK293T NGFI-A luciferase reporter; COUP transcription factor 2 (Homo sapiens), P24468; inhibition, % at 8.6 µM; 370,000 tested, 0.7% active;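 active means inhibition above a per-plate cutoff, mean inhibition of test wells between control levels plus 3 SD, cut at about 38% in these data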;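 further: cells cotransfected with COUP-TFII expression vector driving the NGFI-A reporter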
Target sequence (P24468 whole entry, looked up): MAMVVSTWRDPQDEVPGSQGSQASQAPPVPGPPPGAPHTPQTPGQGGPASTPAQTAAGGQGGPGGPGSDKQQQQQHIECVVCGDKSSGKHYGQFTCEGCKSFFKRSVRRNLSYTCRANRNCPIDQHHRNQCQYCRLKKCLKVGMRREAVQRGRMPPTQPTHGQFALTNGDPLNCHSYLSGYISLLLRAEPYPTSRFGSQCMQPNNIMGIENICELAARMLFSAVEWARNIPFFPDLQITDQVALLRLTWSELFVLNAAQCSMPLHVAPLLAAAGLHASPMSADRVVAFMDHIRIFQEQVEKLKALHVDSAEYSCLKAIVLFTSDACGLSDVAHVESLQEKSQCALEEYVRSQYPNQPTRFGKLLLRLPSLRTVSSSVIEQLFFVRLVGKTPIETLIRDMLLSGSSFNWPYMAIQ
FXN GAA850 act = FXN promoter activators, primary screen, cell-based, luciferase luminescence, HEK293 lucGAA850. AID 540364, 2011. 360,000 tested, 0.56% active. HEK293 lucGAA850 FXN promoter luciferase reporter, 24 h; percent of 10 µM SAHA response. activation, % at 6 µM;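 active means activation above the average of all compounds screened plus 3 SD, cutoff fixed separately per campaign, cut at about 7.5% in these data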
Of the large screens only hits and unclear results are named; the others gave an inactive call. Hits are enriched below; roughly 3.4% of the tested compounds scored in any of these assays.

O=C(N/N=C\c1ccccn1)C1COc2cc3ccccc3cc2O1 (stereo not drawn)	H9c2 protect 86
NC(=O)c1cccc2c1C(=O)N(C1CCCCC1)C2	H9c2 protect 77.5 (no result: GalR3 antagonist)
Cc1cc(=O)[nH]c(N=N/C(=N/Nc2ccccc2C)c2ccccc2)n1	H9c2 protect 60
Cc1ccc(-c2nnc(NCc3nc4ccccc4[nH]3)c3ccccc23)cc1S(=O)(=O)N(C)C	none
CC(C)c1ccc(/C=N/Nc2cc(N3CCOCC3)nc(N3CCOCC3)n2)cc1	none
CCCn1c(SC(C(=O)Nc2cccc(OC)c2)c2ccccc2)nc2ccccc2c1=O (stereo not drawn)	H9c2 protect 50
C=C1C(=O)c2sccc2C(c2ccc(OC)c(OC)c2)C1COC(C)=O (stereo not drawn)	GalR3 antagonist 28, NR2F2 inh 89
CCOc1ccc(NCc2cc3c(C(C)(C)C)nn(-c4ccccc4)c3[nH]c2=O)cc1	H9c2 protect 58
Cc1cc(C)n(-c2nc(NC(C)C)nc(NC(C)C)n2)n1	FXN GAA850 act 9.6
CN(C)c1nc(=NCc2cccs2)ss1	SMARCA2 act 13
CC1(C)CC2CC(C)(CN2C(=O)COC(=O)c2cccc([N+](=O)[O-])c2)C1 (stereo not drawn)	none
CN(C)c1ccc(C(=O)OCC(=O)NCC2CCCO2)cc1 (stereo not drawn)	none
COc1ccc(/C=C2\SC(c3ccc(C)cc3)=NC2=O)cc1OC	none
COc1ccc(-c2cn(-c3ccc(C)c(C)c3)c(=S)[nH]2)cc1OC	none
COc1ccc(CNC(=O)CN(C(=O)CCC(=O)Nc2ccccn2)c2ccc(C)cc2)cc1	none
CCOc1cc(/C=C2\SC(=N)N(c3nccs3)C2=O)ccc1OCCN1CCOCC1	H9c2 protect 53.9
CCCNC(=O)c1ccc2c(=O)c(O)c(-c3ccc(F)cc3)[nH]c2c1	H9c2 protect 57 (no result: GalR3 antagonist, SMARCA2 act, NR2F2 inh)
O=C/C(=C\Nc1ccccn1)c1nc2cc(Cl)ccc2o1	H9c2 protect 56
O=C1NC[C@H](CCCCN2C[C@H](Cc3ccccc3)N(CC3CCCCC3)C(=O)C2=O)N(CCc2ccccc2)C1=O	none (no result: Gli-Sufu antag, H9c2 protect, FXN GAA850 act)
CN1/C(=C\C(=O)Nc2ccc(Br)cc2)C(C)(C)c2ccccc21	none
COc1ccc(-c2cc3nc(C)cc(N4CCN(C(=O)c5ccoc5)CC4)n3n2)cc1	H9c2 protect 53.9 (no result: Gli-Sufu antag)
O=C(NCC(c1ccco1)N1CCN(c2ccc(F)cc2)CC1)C1CCCCC1 (stereo not drawn)	none
O=c1[nH]nc(-c2ccc(NCCCO)c([N+](=O)[O-])c2)c2ccccc12	H9c2 protect 58
O=C(NCc1ccc(F)c(F)c1)C1Cc2c(-c3ccc4c(c3)OCO4)ccnc2O1 (stereo not drawn)	none (no result: Gli-Sufu antag)
CCOc1ccccc1N1CC(O)=C(c2nc3ccccc3s2)C1=N	H9c2 protect 95.2
Cn1ncc(Cl)c1C(=O)N/N=C/c1ccccn1	H9c2 protect 51
O=C(N/N=C/c1ccc(O)cc1O)/C(=C/c1ccccc1)CCO	H9c2 protect 57
COc1ccccc1N1CCN(c2ncnc3nc[nH]c23)CC1	SMARCA2 act 7.9
CCOC(=O)N1CCN(C(=O)CSc2nc3c(cnn3-c3ccc(C)cc3)c(=O)[nH]2)CC1	H9c2 protect 51 (no result: GalR3 antagonist)
O=C(Cn1c(=O)c2cccn2c2cccnc21)NCCCN1CCN(c2ccc(Cl)cc2)CC1	none (no result: GalR3 antagonist, SMARCA2 act, Gli-Sufu antag, H9c2 protect, FXN GAA850 act)
Cc1ccc(NC(=O)NC2=N/C(=C(/C#N)C(=O)N3CCCC3)c3ccccc32)cc1	H9c2 protect 70
NC(=S)N/N=C1\CC(n2nnnc2-c2ccccc2Cl)C2COC1O2 (stereo not drawn)	SMARCA2 act 7.8
CC[C@H](C)C(C(=O)N1CCN(C(=O)OC(C)(C)C)CC1)n1cc(C(Cc2ccc(O)cc2)NC(=O)OC(C)(C)C)nn1 (stereo partly drawn)	H9c2 protect 51

High-throughput results as filed in PubChem.
